The text below walks through data of ChEMBL document CHEMBL4513216, “Probing the Open Global Health Chemical Diversity Library for Multistage-Active Starting Points for Next-Generation Antimalarials” (ACS Infect Dis, 2020).

The whole screen tested about 69,000 compounds, of which about 8,600 (12%) showed an effect of 50% or more. This excerpt belongs to a sample that is enriched for strong results.

The subject of the experiment is Plasmodium berghei. The experiment is described as follows: Screen against P. berghei liver stage (PbLuc), transformed with Luciferase, at 10uM. Particulars: tested at 10 uM. In kind it is functional, HepG2.
In the case of `CN(C)[C@@H]1CCN(C(=O)Cc2ccc(F)cc2)[C@H]1Cc1ccncc1`, the INHIBITION is given as 15.9%. For the compound `N#Cc1ccc(Cl)cc1NCC1CC1`, the INHIBITION is reported as 47.7%. Turning to `O=C1CCCCCN1CCc1nc(-c2cccnn2)no1`, the INHIBITION came to 9.04%. Turning to `Cc1ncc(C(=O)N2CCCC(n3nc(C)nc3C)C2)c(C(C)C)n1` (stereo not drawn), the INHIBITION amounted to -3.15%. Next, `CCOc1ccccc1CNCC1CCN(CC(C)O)CC1` (stereo not drawn): 28.7%; `Cn1cc(I)c(C(=O)NCCCn2cc(Br)cn2)n1`: 26.8%; `Cn1cc(CN2CCC(F)(F)C3(CCN(c4cnccn4)C3)C2)cn1` (stereo not drawn): -31.5%. As to `COc1cc(NCc2ccccc2-n2cncn2)nc(N)n1`, the INHIBITION was -2.43%. For the compound `CCn1ccnc1CN1CCN(Cc2cnc(C)cn2)CC1C` (stereo not drawn), the INHIBITION was 13.2%. Next, `CCCOc1ccc(CNCCn2cccn2)cc1`: 30.5%; `CCc1nc(CN(C)C2CCCN(c3cccnn3)C2)no1` (stereo not drawn): 14.1%; `Cc1nn(-c2ccccc2)c2c1c(C(F)F)cc(=O)n2CC(=O)O`: 36.35%.

On to `CCNC(=O)C1(Cc2ccc(-c3ccccc3)cc2)CCCNC1` (stereo not drawn), for which the INHIBITION turned out to be -0.232%. In the case of `CC(C)CC(CC(C)C)NC(=O)c1ccn(C)c(=O)c1`, the INHIBITION worked out at 1.51%.

In the case of `CC(SCc1cc(Br)cc2cccnc12)C(N)=O` (stereo not drawn), the INHIBITION is 58.1%. As to `O=C(NCCOc1ccccc1)Nc1cc(C(F)(F)F)c[nH]c1=O`, the INHIBITION is on record as 9.895%.

Consider `CCOc1ccc(Cl)c(C(=O)N2CCN(CC(C)(C)O)CC2)n1`, for which the INHIBITION is reported as 4.52%. Take `CNS(=O)(=O)CCNC(=O)[C@@]12CNC[C@@H]1CN(C1CCCC1)C2`: the INHIBITION came to 28.7%. Turning to `CCn1ccnc1-c1nccn1-c1ccccc1CN1CCOCC1`, the INHIBITION came out at 58.3%.

As to `OC1CCN(c2cnnc3ccccc23)CC1`, the INHIBITION is recorded as 40.2%.

Take `CC(C)Nc1nc2c(cc1C(=O)N(C)C)CCNCC2`: the INHIBITION worked out at -3.83%.

For `CC(C)(C(=O)NCC(=O)N1CCCC1)c1ccccc1F`, the INHIBITION is given as -36.4%. With `Cc1nc2cc(O)nn2c(C)c1CCC(=O)N(C)Cc1cscn1`, the INHIBITION is recorded as -16.6%. With `O=C(O)C1(Cc2cccc(Cl)c2)CCCN(c2ncnc3[nH]ccc23)C1` (stereo not drawn), the INHIBITION turned out to be -37.9%. `CC(=O)Nc1nc(CN2CCOC(Cn3nc(C)cc3C)C2)cs1` (stereo not drawn): the INHIBITION was found to be 15.6%. `Cn1cnc2c1CCN(Cc1csc(-c3ccccc3)n1)C2`: the INHIBITION is given as 23.6%. `Cc1c2c(C(F)F)cc(SCC(=O)O)nc2nn1C`: the INHIBITION is on record as 15.9%. In the case of `CCCS(=O)(=O)N1Cc2nccn2CC(Cn2cncn2)C1` (stereo not drawn), the INHIBITION was -23.1%. Turning to `Cc1cc(C(=O)NC2=NCCS2)c(C)n1-c1ccccn1`, the INHIBITION was 42.1%.

For the compound `CN(Cc1cnc(C(C)(C)C)nc1)Cc1nc2ccc(F)cc2[nH]1`, the INHIBITION was -0.18%. As for `Cc1cnn(CC2CCCCN2Cc2nc(C)c3ccccc3n2)c1` (stereo not drawn), the INHIBITION was found to be 36.1%. Take `CCc1nc(CC(=O)N2CCCC2Cn2cccn2)cs1` (stereo not drawn): the INHIBITION is recorded as 2.61%. Turning to `Cc1cc(C(=O)CN2CCN(c3cnccn3)CC2)c(C)n1C(C)C`, the INHIBITION was 17.7%. Next, `Cc1c(C)n(Cc2ccncc2)c2nc3c(c(N)c12)CCCCCC3`: 77.6%. The same measure for `CCN(c1ccc(C(=O)NCCN2CCOCC2)cc1)S(=O)(=O)CC`: 34.2%. For the compound `O=C(NCc1ccon1)Nc1cc(F)ccc1N1CCCCC1`, the INHIBITION came to 28.8%.

In the case of `CCC(NC(=O)COC)c1ccccc1OCC(=O)N1CCCC1` (stereo not drawn), the INHIBITION is listed as -4.65%. Regarding `Cc1cc(C(=O)NC2(c3cccc(F)c3)CCOCC2)no1`, the INHIBITION is listed as 20.6%. `CCC(C)N(Cc1cccnc1)Cc1cc2c(cc1Cl)OCO2` (stereo not drawn): the INHIBITION stood at 58.5%. On to `O=C(NC1CCN(C2CC2)CC1)N1CCN(c2cnccn2)CC1`, for which the INHIBITION stood at 37.9%. Next, `c1ccc(CC2CCN(Cc3ccnc(-c4cccnc4)n3)CC2)cc1`: 50%; `O=C(c1csc(C2CC2)n1)N1CCCC1Cn1cccn1` (stereo not drawn): 1.78%; `CC[C@@H]1N(Cc2ccc(F)cc2)CCC[C@]12CCC(=O)N2C`: 21.1%. Regarding `CCc1nc(C2CCCN(C(=O)c3c(C)noc3C)C2)no1` (stereo not drawn), the INHIBITION is 45.1%. In the case of `COCCN1CCc2nc(SCc3ccc(F)cc3)[nH]c(=O)c2C1`, the INHIBITION is on record as 56.3%. Turning to `O=C(NCc1ccco1)[C@H]1C[C@@H]2CCN(c3ccncn3)C[C@@H]2O1`, the INHIBITION is on record as 21.7%. As for `CCN(CC)C(=O)c1ccn(COc2ccc(F)cc2F)n1`, the INHIBITION is given as -3.93%. `COCCN(C)C(=O)c1ccccc1-n1cccn1`: the INHIBITION came out at 63.8%. In the case of `O=C(c1cc2c([nH]c1=O)CCC2)N1CCCC1c1ccccc1` (stereo not drawn), the INHIBITION is -19.7%. With `O=C(CCNc1ncccn1)N1CCCC(n2cccn2)C1` (stereo not drawn), the INHIBITION came out at 50.3%. Consider `N#Cc1ccc(CNC(=O)NC2CCN(CC(F)(F)F)C2)cc1` (stereo not drawn), for which the INHIBITION was determined as 52%.

In the case of `CN(CCCc1n[nH]c(N)c1C#N)C(=O)NC1CC1`, the INHIBITION is given as 23.6%. `COCCC(=O)N1CCC(c2ncncc2-c2ccnc(N)c2)C1` (stereo not drawn): the INHIBITION is on record as 0.696%.
